This is an account of results in paper PMC7819943, “Rice protein-binding microarrays: a tool to detect cis-acting elements near promoter regions in rice”.

Whole data set: some 39,000 sequences, median “fluorescence intensity (a.u.)” near 4,300, cut for the highest 2% near 39,000. This is one part of a sample in which the highest values are shown more often than they occur.

This assay addresses T1, OsSMF1 (Oryza sativa, UniProt Q6ZLB0 1-436).
T1 sequence: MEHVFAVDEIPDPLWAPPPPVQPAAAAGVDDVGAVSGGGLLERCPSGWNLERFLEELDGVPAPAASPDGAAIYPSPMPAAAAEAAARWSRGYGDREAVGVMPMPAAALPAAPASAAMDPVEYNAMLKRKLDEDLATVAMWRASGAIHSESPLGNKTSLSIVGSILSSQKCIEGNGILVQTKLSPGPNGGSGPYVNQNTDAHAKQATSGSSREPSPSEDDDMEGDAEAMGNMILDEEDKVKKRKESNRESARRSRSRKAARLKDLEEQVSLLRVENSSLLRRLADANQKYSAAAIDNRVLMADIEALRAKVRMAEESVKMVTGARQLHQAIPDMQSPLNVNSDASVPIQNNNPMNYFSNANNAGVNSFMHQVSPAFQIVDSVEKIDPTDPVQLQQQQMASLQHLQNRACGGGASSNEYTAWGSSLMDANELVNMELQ
The experiment in a line: protein-binding microarray (RPBM); PBS, 2% BSA, 51.3 ng/ul salmon testes DNA, 50 uM zinc acetate, 200 nM TF, 25 C, 1 h; high values mean tight binding. The conditions noted are these: protein: recombinant; tags: N-terminal polyhistidine and DsRed monomer fusion (pET32a); chain copies: 2; label: CyDye5-dUTP incorporated in the synthesized complementary strand; 3' TTTTT single-stranded linker to array surface; dsDNA, one strand shown. In a few lines: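 The binding signal is fluorescence intensity per feature, in arbitrary units, read on an Axon 4000B scanner. Polyhistidine- and DsRed-tagged transcription factors (N-terminal fusions) from E. coli BL21-CodonPlus were purified on Ni–NTA and applied at 200 nM for 1 h at 25 °C to a double-stranded, BSA-blocked custom Agilent array in buffer with 50 µM zinc acetate.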
As for “GATTTTATTCGACGTGTCAGCTGACTCAGATGGTCGGTAGCGGAGTCACCTAGTGCAG”, the binding signal is 39100 fluorescence intensity (a.u.). With “CGTCCACCGCGCCGCCGCCGCCCTCCGTCACGCGCGCGCTCGGAGTCACCTAGTGCAG” the figure was 3270 fluorescence intensity (a.u.); with “GCAGCCATTTACGCTTTCCACGTCAGTGCATGATGGAGTACGGAGTCACCTAGTGCAG”, 16800 fluorescence intensity (a.u.).

As to “CAAAAGGGAATGCTTTAGGCAGATCATGGAGATAAAGACTCGGAGTCACCTAGTGCAG”, the binding signal was 39000 fluorescence intensity (a.u.). With “TGAATTGGAGCGACCGTGAGAGGTAGCATAGAATGTCATGCGGAGTCACCTAGTGCAG” the figure was 3270 fluorescence intensity (a.u.); with “AATCTCACCCATCCACGTGTCCCCAGATCTCATCCCCATCCGGAGTCACCTAGTGCAG”, 18700 fluorescence intensity (a.u.); with “ACACATTCCATATCCTTGGACTAATTCACGAGACGAATCTCGGAGTCACCTAGTGCAG”, 40900 fluorescence intensity (a.u.).

With “GAGCTCCACCTCCTCGCGTGCCCACGCCATCCATGGCTTCCGGAGTCACCTAGTGCAG”, the binding signal was 4500 fluorescence intensity (a.u.). As for “ACAAATAAATCCTTAAATACACTAACTATCGAATGCACGCCGGAGTCACCTAGTGCAG”, the figure is 41300 fluorescence intensity (a.u.); as for “TTAATCACTTCTCAAACTTTTAATGCAATGACTTGTGAACCGGAGTCACCTAGTGCAG”, 3420 fluorescence intensity (a.u.). As for “ATACAAGACAAATCGATTAACATAAGATCGATATATCGCTCGGAGTCACCTAGTGCAG”, the figure is 24700 fluorescence intensity (a.u.); as for “CAATCCCACCTCGCGCGATGACTCCGCACCCGCCCCACCTCGGAGTCACCTAGTGCAG”, 7260 fluorescence intensity (a.u.); as for “ATGAACTCATGCAACATTACTGGCTGATGCATCAACTTTACGGAGTCACCTAGTGCAG”, 3270 fluorescence intensity (a.u.).

As to “TCCCGATCGACGCGTGCATGGCGGCGAGCCTTCTGTCCCACGGAGTCACCTAGTGCAG”, the binding signal is 3330 fluorescence intensity (a.u.). As to “AACATGAAAGCTCAAGAGCTCGTGCTGACGGCTGAGAATCCGGAGTCACCTAGTGCAG”, the binding signal is 3150 fluorescence intensity (a.u.).

For the sequence “AGAAAGCAACATGCTGTCCCGGTGGCACATCCGATTAGTACGGAGTCACCTAGTGCAG”, the binding signal is 3680 fluorescence intensity (a.u.). As to “AAACATCAATTGTATTATCCTTGAAAAGAAGGCACATCACCGGAGTCACCTAGTGCAG”, the binding signal was 44800 fluorescence intensity (a.u.). With “TCAATGATATTTATGTGTGTGACATGTATGTCGAGTTCGTCGGAGTCACCTAGTGCAG” the figure was 4360 fluorescence intensity (a.u.); with “GCATCGCCATCGCCGCGTGGTGGCGCACCATTCGCGTCACCGGAGTCACCTAGTGCAG”, 5300 fluorescence intensity (a.u.). With “GATTGAAACATCAAGGACTAAACTGAGTCTCAGATGAAACCGGAGTCACCTAGTGCAG” the figure was 58100 fluorescence intensity (a.u.); with “AATATCATCCGTGTCACTACCTAGCTCCTGCATGCTCTGCCGGAGTCACCTAGTGCAG”, 4560 fluorescence intensity (a.u.). With “CCAGTACATTTTGTACTACTACTTCGAACGGGCATGGTCGCGGAGTCACCTAGTGCAG” the figure was 29700 fluorescence intensity (a.u.); with “CGAATTTGCTACCCCATTTCACAAATCAAAAGTGCAAAGCCGGAGTCACCTAGTGCAG”, 29200 fluorescence intensity (a.u.).

In the case of “ATAGTGGTTTTGGCTGACGTGGCGCCTACGTGGCTAATTTCGGAGTCACCTAGTGCAG”, the binding signal is 19600 fluorescence intensity (a.u.). With “GATCGTCGCGTCGTCGGCGTTGGCATCGGCATCCATGTGCCGGAGTCACCTAGTGCAG” the figure was 3830 fluorescence intensity (a.u.); with “AAACCCGGAGAGAGTGGTGTTCGTGGACGTCACCCCATTTCGGAGTCACCTAGTGCAG”, 4440 fluorescence intensity (a.u.); with “AGCTTCATCTGCAATCCTCCGCTGATCTCTCCCTGTCCGGCGGAGTCACCTAGTGCAG”, 3940 fluorescence intensity (a.u.). With “TGGATCCGGCCCTGCATGTCCGTCCTCGCCGGTGGGCGCTCGGAGTCACCTAGTGCAG” the figure was 41400 fluorescence intensity (a.u.). With “CATCCGTCGCTTCGCTTTCGTTCGAACGCGTTGGACCCAGCGGAGTCACCTAGTGCAG” the figure was 3160 fluorescence intensity (a.u.).

In the case of “CGTGCGACCCAGATCTCGCCACGTATGCGCGCGGATCGGCCGGAGTCACCTAGTGCAG”, the binding signal is 10800 fluorescence intensity (a.u.). As for “GCATGGCGCCGCCATCTCGGATTCGCCGTAGTGTCTCCGCCGGAGTCACCTAGTGCAG”, the figure is 35300 fluorescence intensity (a.u.). Turning to “GGATTGGCGACTCGACGTTGACAACATGACATATGAGGTACGGAGTCACCTAGTGCAG”, the binding signal is 4210 fluorescence intensity (a.u.).

As to “CTGCACGTTACTCACGTGGCATCTCCAACTCTACCGCCAACGGAGTCACCTAGTGCAG”, the binding signal was 7570 fluorescence intensity (a.u.). With “CGGCCGCGACACGCACACGCCCACCCCACGCCCGCCGCGCCGGAGTCACCTAGTGCAG” the figure was 3140 fluorescence intensity (a.u.); with “CTCCTCCATTGCCAGTTGCTACTCATCCTCATCCTCTCCACGGAGTCACCTAGTGCAG”, 22600 fluorescence intensity (a.u.). In the case of “AAACACGCGGCATGGCGTGCCGCGATGCAGTCGGAGATGGCGGAGTCACCTAGTGCAG”, the binding signal was 48600 fluorescence intensity (a.u.).

As to “CTACTATACCTCCGTGCGTACCACATACTGTATGTAGACTCGGAGTCACCTAGTGCAG”, the binding signal was 4130 fluorescence intensity (a.u.).

Regarding “CTCTTTTCCCCATCTCACATACTGTGCCTTGCCTCCATAACGGAGTCACCTAGTGCAG”, the binding signal is 65200 fluorescence intensity (a.u.). As for “GTTGGTGGTGGAGCGGGAGGAGGTGCCGGTGGAGGCGGTGCGGAGTCACCTAGTGCAG”, the figure is 53000 fluorescence intensity (a.u.). With “GGGCTGGGGAAAATGATCGACTACTTTTAACCATTTCAGTCGGAGTCACCTAGTGCAG” the figure was 3420 fluorescence intensity (a.u.); with “GATGGCTATCTGCCCGGGCAAAGTGTACCCTTTTACTGTTCGGAGTCACCTAGTGCAG”, 30800 fluorescence intensity (a.u.); with “ATCGCGCATCCACTCCACACCACACGCTTCACTGGTTCCGCGGAGTCACCTAGTGCAG”, 3870 fluorescence intensity (a.u.).
